Common to all, as to assay: NCI-60 one-dose screen, 48 h (100 = growth as untreated, 0 = no growth, -100 = all killed)
Conditions in all cases: 10 µM unless noted

The subject of experiment [1] is SR leukemia.
The subject of experiment [2] is RPMI-8226 leukemia.
For experiment [3], the system named is OVCAR-8 ovarian.
Experiment [4] relates to OVCAR-5 ovarian.
Experiment [5] relates to OVCAR-4 ovarian.
Experiment [6] concerns SK-OV-3 ovarian.
Experiment [7] has as its system IGROV1 ovarian.
Experiment [8] has as its system OVCAR-3 ovarian.
The test system of experiment [9] is HS 578T breast.
For experiment [10], the system named is NCI/ADR-RES ovarian.

The panel holds about 83,000 compounds, 20% with a hit somewhere; the sample as a whole holds those more often.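 48-hour exposure, single concentration, 96-well plates; percent growth endpoint where 0 means no net growth. Active: below 10.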 Values without a mark were called inactive. The source made the active and inactive calls.

As for `O=C(Nc1nn(-c2ccc(Cl)cc2Cl)nc1-c1ccccc1)c1ccccc1`, the growth in experiment [1] was 46%; in experiment [2] it was 75.7%; in experiment [3], 103%; in experiment [4], 92%; in experiment [5] it was 106%; in experiment [6], 117%. The growth is 95% in experiment [7], 90.7% in experiment [8], 105% in experiment [9] and 106% in experiment [10].

Turning to `O=C(CSc1nc2sc3c(c2c(=O)n1-c1ccccc1)CCCCC3)N/N=C/c1ccc(F)cc1`, the growth was 11.3% in experiment [1]; 66% in experiment [2]; -17.9% (active) in [3]; 41.8% in [4]; -47.4% (active) in experiment [5]; 73.4% in experiment [6]. Further, the growth is 62.1% in experiment [7], -33.8% (active) in experiment [8], -13.9% (active) in experiment [9] and 22.9% in [10].

Take `CC1(C)CC[C@]2(c3nnc(-c4ccncc4)o3)CC[C@H]3C(=CC[C@H]4[C@@]3(C)CC[C@H]3C(C)(C)C(=O)CC[C@]43C)[C@@H]2C1`: the growth in [1] is 17%; in experiment [2], 19.2%; in [3], 86.9%; in experiment [4], 96.1%; in experiment [5], 70.1%; in [6], 82.9%. The growth is 71.9% in [7], 45% in experiment [8], 82.4% in experiment [9] and 82% in [10].

As for `COc1ccc(-c2cc(-c3ccc(Cl)cc3)c(C#N)c(=O)n2CCCCC(=O)Nc2ccccc2N)cc1`, the growth in experiment [1] was 15.5%; in experiment [2] it was 0.147% (active); in experiment [3], 42.8%; in experiment [4] it was 58.6%; in experiment [5], 66.5%; in experiment [6] it was 78%. In addition, the growth in [7] was 47.4%; in [8] it was 69.5%; in [9], 75.7%; in experiment [10], 37.3%.

In the case of `O=C(Nn1c2c(sc1=Nc1ccccc1)C(=O)c1ccccc1C2=O)c1cc2ccc1CCc1ccc(cc1)CC2`, the growth in experiment [1] is 61.1%; in [2], 75.2%; in experiment [3], 62.2%; in experiment [4] it was 110%; in experiment [5], 69.4%; in experiment [6], 76.3%. Further, the growth in experiment [7] is 48.8%; in experiment [8], 64.8%; in [9], 78.9%; in experiment [10] it was 70.2%.

Regarding `COC(=O)c1cc(-c2ccccc2)[nH]c1N/N=C/c1c(Cl)cccc1Cl`, the growth in [1] is -9.18% (active); in experiment [2], -12.7% (active); in [3], 15.4%; in [4] it was 21.9%; in experiment [5] it was 64.5%; in [6], 24.4%. The growth in [7] was -44.5% (active); in [8], -76.7% (active); in experiment [9] it was -30.4% (active); in [10], -16.2% (active).

As for `Cc1nnc(-n2c(O)cc(=O)n(-c3ccccc3)c2=S)nc1/C=C/c1ccc(N(C)C)cc1`, the growth in experiment [1] is 36.2%; in [2] it was 16.1%; in [3] it was 53.3%; in experiment [4] it was 82.7%; in experiment [5], 50.3%; in [6], 45.6%. For the same compound, the growth in experiment [7] was 58.1%; in experiment [8] it was 44.3%; in experiment [9], 47.8%; in experiment [10] it was 44.6%.

Turning to `N#Cc1cnc(NCCc2ccncc2)nc1-n1cnc2ccccc21`, the growth in [1] was 35.4%; in experiment [2] it was 65.3%; in experiment [3], 54%; in experiment [4] it was 66.9%; in experiment [5] it was 74.2%; in experiment [6] it was 25.5%. Also, the growth is 29.1% in experiment [7], 76.7% in experiment [8], 72.1% in experiment [9] and 64.9% in experiment [10].

With `COc1ccc(-c2ccc3cnc4sc(-c5ccc(OC)cc5)nc4c3n2)cc1`, the growth is 83.7% in experiment [1]; 87.5% in experiment [2]; 96.3% in experiment [3]; 97.4% in [4]; 96.9% in experiment [5]; 92.6% in experiment [6]. For the same compound, the growth is 94% in experiment [7], 101% in [8], 94.4% in experiment [9] and 92.9% in [10].

For the compound `O=S(=O)(Nc1cc(Br)c(O)c2ccccc12)c1ccc(F)cc1`, the growth in experiment [1] was 11.6%; in [2] it was 27.2%; in experiment [3] it was 3.09% (active); in [4] it was 113%; in experiment [5], -97.5% (active); in experiment [6] it was 99.7%. For the same compound, the growth in experiment [7] was 81.4%; in experiment [8] it was -0.424% (active); in [9], 98.3%; in experiment [10], 4.65% (active).

`CN1CCN(c2ccc(NC(=O)c3cncnc3Nc3ccc(OCc4ccccn4)c(Cl)c3)cc2)CC1`: the growth in [1] is 4.59% (active); in experiment [2], 23.3%; in experiment [3], 15.2%; in experiment [4] it was 46.4%; in [5], 61.8%; in experiment [6], 99.4%. For the same compound, the growth in [7] was 79.4%; in experiment [8], 70.6%; in experiment [9], 67.4%; in experiment [10] it was 70.5%.

Consider `COc1ccc(C/C(C)=C(/c2ccc(OCCN3CCCCC3)cc2)c2ccc(OC(=O)NCc3ccccc3)cc2)cc1`, for which the growth in experiment [1] was -58% (active); in [2], -62.3% (active); in experiment [3], -83.5% (active); in experiment [4], -78.6% (active); in experiment [5] it was -91.4% (active); in experiment [6], -93.7% (active). Moreover, the growth in experiment [7] was -71.1% (active); in [8], -89.2% (active); in experiment [9] it was -57.6% (active); in experiment [10], -75.7% (active).

Regarding `CC(=O)Nc1nc2ccc(NS(=O)(=O)c3cccc4c(N(C)C)cccc34)cc2[nH]1`, the growth was 24.8% in experiment [1]; 43.3% in experiment [2]; 85.4% in [3]; 84.4% in experiment [4]; 76.9% in experiment [5]; 88.1% in experiment [6]. Further, the growth in experiment [7] is 51.5%; in experiment [8], 41.1%; in [9] it was 52.3%; in experiment [10] it was 97.7%.

Turning to `O=C1c2cccnc2C(=O)c2c1c(C(=O)NCCn1ccnc1)c1ccccn21`, the growth is 7.94% (active) in [1]; 55.8% in experiment [2]; 4.37% (active) in experiment [3]; 92.1% in experiment [4]; -47.6% (active) in experiment [5]; 48.4% in [6]. Also, the growth in experiment [7] is 26.3%; in experiment [8], 3.37% (active); in experiment [9], 65.6%; in experiment [10], 75.3%.

As for `CCN1C(=O)N(CC)C2C1NN=c1s/c(=C\c3cccc([N+](=O)[O-])c3)c(=O)n12` (stereo not given), the growth in [1] is 12.7%; in experiment [2] it was 22.8%; in experiment [3], 6.8% (active); in experiment [4], 33%; in [5], 51.1%; in experiment [6], 38.3%. In addition, the growth is 22.6% in experiment [7], 1.4% (active) in [8], 17.6% in experiment [9] and 9.2% (active) in experiment [10].

`CN(CCn1sc(=O)n(Cc2ccccc2)c1=O)Cc1ccc2c(Cl)cc(Cl)c(O)c2n1`: the growth in experiment [1] is 39.2%; in experiment [2] it was 45%; in [3], 32.7%; in experiment [4] it was 61.4%; in experiment [5], 59.3%; in experiment [6], 65.4%. Further, the growth in experiment [7] was 37.3%; in experiment [8] it was 18.9%; in experiment [9], 68.1%; in experiment [10], 6.83% (active).

Take `CCCCCCCCCCCCCCCCCCOc1ccccc1CC(=O)NCC[N+]1(C)CCCC1`: the growth is 23% in experiment [1]; 52.7% in experiment [2]; 49.7% in experiment [3]; 22.9% in [4]; 42.5% in experiment [5]; 77.4% in [6]. Also, the growth in [7] was -21.5% (active); in [8] it was 39%; in experiment [9], 60.7%; in [10] it was 103%.

With `CCOC(=O)Cn1c(O)c(N=Nc2ccc(S(N)(=O)=O)cc2)c2cc(Br)ccc21`, the growth is 75.3% in experiment [1]; 79.5% in experiment [2]; 56.5% in [3]; 85.9% in experiment [4]; 31.2% in [5]; 81.9% in [6]. The growth in [7] was 73%; in experiment [8], 84.9%; in experiment [9], 89.7%; in experiment [10], 89.7%.

For `Nc1nc2c([nH]1)c1[nH]c3ccccc3c1c1[nH]c3ccccc3c21`, the growth in experiment [1] is -24.9% (active); in experiment [2], -22.7% (active); in [3], 57.5%; in [4] it was 85.9%; in experiment [5], 66.8%; in [6], 86.1%. The growth was 58.9% in [7], 36.6% in experiment [8], 47.2% in [9] and 86.5% in [10].

Regarding `COc1cc(-c2nc3cc(Cl)c(Cl)cc3[nH]2)ccc1OCC(=O)N=Nc1c(O)[nH]c2ccc([N+](=O)[O-])cc12`, the growth in [1] was 23.9%; in [2], 101%; in [3], 69.3%; in experiment [4] it was 105%; in experiment [5], 71.7%; in experiment [6], 77%. The growth was 87.1% in [7], 36.1% in experiment [8], 68.2% in experiment [9] and 109% in [10].

`CCOC(=O)C(=Cc1cccc(Cl)c1)C(=O)OCC`: the growth was 6.69% (active) in experiment [1]; -8.77% (active) in experiment [2]; -8.33% (active) in [3]; 13.9% in experiment [4]; 59.9% in [5]; 100% in [6]. Besides, the growth in experiment [7] is 9.1% (active); in [8], 33.8%; in experiment [9], 68%; in [10], 4.71% (active).

On to `CCSc1nc(NC)c2cc(-c3ccc(C(F)(F)F)cc3)ccc2n1`, for which the growth in experiment [1] was 94%; in [2] it was 94.8%; in [3] it was 102%; in [4] it was 104%; in experiment [5] it was 96.2%; in experiment [6], 96.1%. Further, the growth in experiment [7] is 97.2%; in experiment [8], 110%; in [9], 101%; in experiment [10], 106%.

In the case of `Cc1cc(N)c2cc(NC(=O)/C=C\c3ccccc3Cl)ccc2n1`, the growth in [1] is 7.11% (active); in experiment [2] it was -70.9% (active); in experiment [3], -41.9% (active); in experiment [4], -95.4% (active); in experiment [5], -64.1% (active); in experiment [6], -96.4% (active). Further, the growth was -67.5% (active) in [7], -90.2% (active) in experiment [8], -72.3% (active) in experiment [9] and 48.9% in experiment [10].

On to `COc1ccc(OC)c(-c2c(C#N)c(-c3cccs3)nc3c2c(-c2ccccc2)nn3-c2ccccc2)c1`, for which the growth is 106% in [1]; 106% in [2]; 101% in experiment [3]; 103% in [4]; 111% in [5]; 93.2% in [6]. Also, the growth in [7] was 99.2%; in [8], 114%; in experiment [9], 87.7%; in experiment [10], 107%.

As to `OB(O)c1cccc(-c2nc3ccc4[nH]ncc4c3c3c2CCCC3)c1`, the growth was 32.2% in [1]; 53% in experiment [2]; 48.7% in [3]; 78.3% in experiment [4]; 80.2% in [5]; 7.93% (active) in experiment [6]. For the same compound, the growth in experiment [7] is 47.2%; in [8], 73.9%; in [9], 0.588% (active); in [10] it was 87.6%.

Turning to `C=C1C(=O)O[C@H]2[C@H]1CC/C(COC(=O)N[C@H]1C[C@H](O[C@H]3C[C@](O)(C(=O)CO)Cc4c(O)c5c(c(O)c43)C(=O)c3c(OC)cccc3C5=O)O[C@@H](C)[C@H]1O)=C\CC[C@@]1(C)O[C@@H]21`, the growth in experiment [1] was 5.44% (active); in experiment [2], -24.2% (active); in experiment [3] it was 66%; in experiment [4] it was 96.4%; in [5] it was 62.5%; in [6], 107%. In addition, the growth in [7] is 56.7%; in experiment [8] it was -8.47% (active); in experiment [9] it was 73%; in [10] it was 100%.

These data come from PubChem BioAssay (NCI).
